In PubChem BioAssay AID1159580 (chemical genetic matrix, 2015):
Out of some 5,500 compounds screened, about 2,000 (36%) were called active. Another 18% or so got no clear call; they are omitted. Some of the results follow. Unmarked numbers belong to inactive results. Rule as the data show it: active = normalized growth mostly below about 0.91 (no sharp cut-off); inconclusive = no clear call, values can overlap the other calls; inactive = mostly above about 0.92.

Assay: chemical genetic growth profiling, strain panel (AID 1159580);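 also: tested at 20 µM; growth read once vehicle control cultures reached saturation at 30 °C; 1 = growth at the plate median or of vehicle wells; lower values mean less growth of the strain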
Settings: S. cerevisiae deletion strains, growth OD

NC(N)=Nc1nc(-c2cc(Cl)sc2Cl)cs1
normalized growth (locus YAR019C, strain CDC15, active compounds read low): 0.994
normalized growth (locus YBL105C, strain PKC1, active compounds read low): 0.998
normalized growth (locus YBR135W, strain CKS1, active compounds read low): 0.987
normalized growth (locus YBR136W, strain MEC1, active compounds read low): 0.99
normalized growth (locus YBR160W, strain CDC28, active compounds read low): 0.99
normalized growth (locus YDL017W, strain CDC7, active compounds read low): 0.993
normalized growth (locus YDL028C, strain MPS1, active compounds read low): 0.985
normalized growth (locus YDL101C, strain DUN1, active compounds read low): 0.966
normalized growth (locus YDL108W, strain KIN28, active compounds read low): 0.988
normalized growth (locus YDL132W, strain cdc53, active compounds read low): 0.979
normalized growth (locus YDL214C, strain PRR2, active compounds read low): 0.934
normalized growth (locus YDR052C, strain DBF4, active compounds read low): 0.99
normalized growth (locus YDR054C, strain cdc34, active compounds read low): 0.973
normalized growth (locus YDR226W, strain ADK1, active compounds read low): 0.974
normalized growth (locus YDR477W, strain SNF1, active compounds read low): 0.944
normalized growth (locus YER123W, strain YCK3, active compounds read low): 0.862
normalized growth (locus YER133W, strain GLC7, active compounds read low): 0.905
normalized growth (locus YFL009W, strain cdc4, active compounds read low): 0.983
normalized growth (locus YFL029C, strain CAK1, active compounds read low): 0.988
normalized growth (locus YFR003C, strain YPI1, active compounds read low): 0.986
normalized growth (locus YFR019W, strain FAB1, active compounds read low): 0.947
normalized growth (locus YFR028C, strain CDC14, active compounds read low): 0.982
normalized growth (locus YGR040W, strain KSS1, active compounds read low): 0.942
normalized growth (locus YGR052W, strain FMP48, active compounds read low): 0.935
normalized growth (locus YGR092W, strain DBF2, active compounds read low): 0.945
normalized growth (locus YHR030C, strain SLT2, active compounds read low): 0.821 (active)
normalized growth (locus YHR079C, strain IRE1, active compounds read low): 0.897
normalized growth (locus YHR082C, strain KSP1, active compounds read low): 1
normalized growth (locus YHR205W, strain SCH9, active compounds read low): 0.904
normalized growth (locus YIL147C, strain SLN1, active compounds read low): 0.987
normalized growth (locus YJL095W, strain BCK1, active compounds read low): 0.826
normalized growth (locus YJL128C, strain PBS2, active compounds read low): 0.922
normalized growth (locus YJL157C, strain FAR1, active compounds read low): 0.932
normalized growth (locus YJR016C, strain ILV3, active compounds read low): 0.997
normalized growth (locus YJR066W, strain TOR1 (second series), active compounds read low): 0.886
normalized growth (locus YJR066W, strain TOR1, active compounds read low): 0.997
normalized growth (locus YKL048C, strain ELM1, active compounds read low): 0.947
normalized growth (locus YKL067W, strain YNK1, active compounds read low): 0.932
normalized growth (locus YKL101W, strain HSL1, active compounds read low): 0.93
normalized growth (locus YKL193C, strain SDS22, active compounds read low): 0.985
normalized growth (locus YKL203C, strain TOR2, active compounds read low): 0.988
normalized growth (locus YLR113W, strain HOG1, active compounds read low): 0.757 (active)
normalized growth (locus YLR133W, strain CKI1, active compounds read low): 0.958
normalized growth (locus YLR403W, strain SFP1, active compounds read low): 0.962
normalized growth (locus YML070W, strain DAK1, active compounds read low): 0.901
normalized growth (locus YMR001C, strain CDC5, active compounds read low): 0.993
normalized growth (locus YMR205C, strain PFK2 (second series), active compounds read low): 0.948
normalized growth (locus YMR277W, strain FCP1, active compounds read low): 0.985
normalized growth (locus YNL006W, strain LST8, active compounds read low): 0.984
normalized growth (locus YNL020C, strain ARK1, active compounds read low): 0.96
normalized growth (locus YNL161W, strain CBK1, active compounds read low): 0.989
normalized growth (locus YNL183C, strain NPR1, active compounds read low): 0.988
normalized growth (locus YNL207W, strain RIO2, active compounds read low): 0.989
normalized growth (locus YNL222W, strain SSU72, active compounds read low): 0.99
normalized growth (locus YNL307C, strain MCK1 (second series), active compounds read low): 0.927
normalized growth (locus YOL078W, strain AVO1, active compounds read low): 0.986
normalized growth (locus YOL136C, strain PFK27, active compounds read low): 0.91
normalized growth (locus YOR061W, strain CKA2, active compounds read low): 0.983
normalized growth (locus YOR119C, strain RIO1, active compounds read low): 0.981
normalized growth (locus YOR231W, strain MKK1, active compounds read low): 0.935
normalized growth (locus YOR329C, strain SCD5, active compounds read low): 0.995
normalized growth (locus YPL031C, strain PHO85, active compounds read low): 0.93
normalized growth (locus YPL153C, strain RAD53, active compounds read low): 0.921
normalized growth (locus YPL204W, strain HRR25, active compounds read low): 0.921
normalized growth (locus YPL209C, strain IPL1, active compounds read low): 0.99
normalized growth (locus YPL256C, strain CLN2, active compounds read low): 0.89
normalized growth (locus YPR025C, strain CCL1, active compounds read low): 0.992
normalized growth (locus YPR106W, strain ISR1, active compounds read low): 0.985
normalized growth (locus YPR111W, strain DBF20, active compounds read low): 0.974
normalized growth (strain NNK1, active compounds read low): 0.971
normalized growth (strain TSCII, active compounds read low): 0.985
